Source: PubChem BioAssay
Most compounds without a hit are left out; they make up all but 2.2% or so of the library.
FMDV antiviral: High Throughput Screening for Foot and Mouth Disease Virus Antivirals. FMDV antiviral cell-based qHTS. Potency, µM (highest dose often 57.9 µM), inactives show at the highest dose activity change, negative = inhibition, actives largely listed as inhibitors. 410,000 compounds, 1.2% hits. AID 1159524, 2015; calls by dose curve; tested in HEK293T cells; note: read-out not given here; nearly all actives have a fitted effect of over 45% in size
VACV Venus inh: qHTS for Stage-Specific Inhibitors of Vaccinia Orthopoxvirus: Venus Reporter Primary qHTS; AID 720580, 2013; 330,000 compounds, 0.46% hits; Potency, µM (doses to about 36.5 µM), without a hit: at the highest dose activity change, negative = inhibition, most hits filed as inhibitors; Vaccinia virus Venus reporter expression, fluorescence; calls by dose curve; tested in A549 cells; note: nearly all actives have a fitted effect of over 30% in size
VACV mCherry inh: qHTS for Stage-Specific Inhibitors of Vaccinia Orthopoxvirus: mCherry Reporter Primary qHTS. 310,000 compounds, 0.63% hits. Potency, µM (titrated, usually from 36.5 µM), for the others: at the highest dose activity change, negative = inhibition, most hits filed as inhibitors. Vaccinia virus mCherry reporter infection, fluorescence; calls by dose curve; tested in A549 cells; note: nearly all actives have a fitted effect of over 35% in size
Giardia FBPA inh-1: qHTS Assay for Inhibitors of Fructose-1,6-bisphosphate Aldolase from Giardia Lamblia; A8B2U2; purified Giardia FBPA; Potency, µM (highest dose often 59.6 µM), inactives show at the highest dose activity, negative = inhibition, most hits filed as inhibitors; 290,000 compounds, 0.71% hits; AID 2451, 2010; note: nearly all actives have a fitted effect of over 55% in size
Target sequence (A8B2U2 whole entry, looked up): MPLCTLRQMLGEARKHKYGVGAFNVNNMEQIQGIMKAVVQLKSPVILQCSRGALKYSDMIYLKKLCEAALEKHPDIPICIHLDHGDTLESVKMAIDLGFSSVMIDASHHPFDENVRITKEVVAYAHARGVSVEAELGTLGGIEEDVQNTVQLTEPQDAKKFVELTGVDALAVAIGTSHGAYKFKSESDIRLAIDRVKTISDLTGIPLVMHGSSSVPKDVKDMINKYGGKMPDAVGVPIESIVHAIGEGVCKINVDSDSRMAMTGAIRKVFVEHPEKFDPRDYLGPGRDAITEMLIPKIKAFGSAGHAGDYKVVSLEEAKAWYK
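40 nM FBPA preincubated 10 min at RT with compound (up to 57.5 uM final), then substrate plus GAPDH/TPI/NAD/arsenate coupling and diaphorase/resazurin added. Fluorescence read after 20 min at RT, 525/598 nm.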
Giardia growth: qHTS Assay for Inhibitors of Fructose-1,6-bisphosphate Aldolase from Giardia Lamblia: Giardia lamblia growth inhibition | Giardia lamblia trophozoite growth inhibition | shares compounds with Giardia FBPA inh-1 | Potency, µM (series often up to 57.5 µM), without a hit: top-dose activity change, negative = inhibition, actives largely listed as inhibitors | 1,500 compounds, 5% hits;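 note: trophozoites exposed to compound for 48 h at 37 °C; nearly all actives have a fitted effect of over 70% in size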
Mammal cell tox: qHTS Assay for Inhibitors of Fructose-1,6-bisphosphate Aldolase from Giardia Lamblia: Mammalian cellular toxicity | shares compounds with Giardia FBPA inh-1 | mammalian cell viability counter-screen, qHTS | Potency, µM (highest dose often 57.5 µM), for the others: at the highest dose viability change, negative = toxicity, hits mostly inhibitors | 1,500 compounds, 4% hits;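 note: Chinese hamster ovary cells used as mammalian cytotoxicity surrogate; viability measured as cellular ATP by luminescence; compound exposure lasted 48 h before reading; nearly all actives have a fitted effect of over 60% in size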
Giardia FBPA inh-2: qHTS Assay for Inhibitors of Fructose-1,6-bisphosphate Aldolase from Giardia Lamblia: Primary screen confirmation | purified Giardia aldolase enzyme activity, qHTS | AID 2787, 2010 | Potency, µM (top dose mostly 57.5 µM), for the others: at the highest dose activity change, negative = inhibition, most hits filed as inhibitors | 1,500 compounds, 5% hits | shares compounds with Giardia FBPA inh-1; note: nearly all actives have a fitted effect of over 45% in size
Rabbit aldolase: qHTS Assay for Inhibitors of Fructose-1,6-bisphosphate Aldolase from Giardia Lamblia: Rabbit FBPA Selectivity | Rabbit muscle FBPA enzyme inhibition, selectivity counter-screen | shares compounds with Giardia FBPA inh-1 | 1,500 compounds, 4% hits | Potency, µM (highest dose often 57.5 µM), for the others: top-dose activity, negative = inhibition, most hits filed as inhibitors; note: nearly all actives have a fitted effect of over 60% in size
Target sequence (P00883 whole entry, looked up): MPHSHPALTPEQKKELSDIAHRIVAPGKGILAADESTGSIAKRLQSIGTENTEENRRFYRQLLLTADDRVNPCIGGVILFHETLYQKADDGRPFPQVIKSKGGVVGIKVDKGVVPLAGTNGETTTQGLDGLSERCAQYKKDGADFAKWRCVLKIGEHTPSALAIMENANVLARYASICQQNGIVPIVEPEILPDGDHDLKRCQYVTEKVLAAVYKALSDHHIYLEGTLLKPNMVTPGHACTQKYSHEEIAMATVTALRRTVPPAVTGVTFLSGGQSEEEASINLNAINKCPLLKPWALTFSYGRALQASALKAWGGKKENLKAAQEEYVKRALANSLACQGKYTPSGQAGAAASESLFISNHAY
GAPDH coupling: qHTS Assay for Inhibitors of Fructose-1,6-bisphosphate Aldolase from Giardia Lamblia: Coupling assay counterscreen confirmation; shares compounds with Giardia FBPA inh-1; GAPDH coupling enzyme counterscreen, biochemical, qHTS; Potency, µM (highest dose often 57.5 µM), for inactives: top-dose activity change, negative = inhibition, hits mostly inhibitors; 1,500 compounds, 6% hits; AID 2795, 2010; note: nearly all actives have a fitted effect of over 55% in size
The depositor's hits bear a star; i = inactive; ? = inconclusive; . = no result given; ! = not confirmed by another sample; [ ] = remark or other dose. Unless noted, calls come from the whole dose curve; as a rule, active = well fitted curve in the direction sought with a large enough effect; inconclusive = small, poorly fitted or top-dose-only effect, or another doubt; inactive = no such curve, though single readings can be large; an effect the other way counts as inactive or inconclusive. % is set by controls: 0 for no effect and ±100 for the full control effect; potency is the fitted concentration of half-maximal effect.

SMILES	FMDV antiviral	VACV Venus inh	VACV mCherry inh	Giardia FBPA inh-1	others
COc1cccc(Cn2c(=O)c(-c3cn(C)c4ccccc34)nc3cncnc32)c1	-6.4%	.	.	5.0%
CCCc1ccc(OCc2ccc(C(=O)O)o2)c(OC)c1	-66.3%	-7.5%	-9.3%[1.46 µM]	-2.7%
CN(C)CCNC(=O)c1ccccc1	-18.5%	.	.	3.5%
CSS(=O)(=O)c1cccc2cccnc12	-28.1%	-7.6%	i	17.7µM*	Giardia growth=22.6%;Mammal cell tox=0.2%;Giardia FBPA inh-2=-15.5%;Rabbit aldolase=?;GAPDH coupling=?
C#CCN(C1CCCC1)S(=O)(=O)C=C	.	-70.1%	?	.
CC(C)c1ccc(NC(=O)CSc2nnc(-c3ccccc3)n2C)cc1	.	-22.2%	-21.4%	.
C=CCN1C(=O)NC(c2ccccc2)(C(F)(F)F)S/C1=C(\C#N)c1nnc(N2CCOCC2)n1-c1ccccc1 (configuration not stated)	31.6µM*	.	.	-16.7%
Cc1ccc(/C=C2\SC(=S)N(CC3CCCO3)C2=O)o1 (configuration not stated)	31.9%	147.7%	30.8%	17.7µM*	Giardia growth=-22.1%;Mammal cell tox=10.3%;Giardia FBPA inh-2=-22.8%;Rabbit aldolase=-10.2%;GAPDH coupling=-17.7%
CC(C(Sc1ccccc1N)c1ccccc1)[N+](=O)[O-] (configuration not stated)	?	.	.	19.9µM*	Giardia growth=?;Mammal cell tox=31.6µM*;Giardia FBPA inh-2=5.3%;Rabbit aldolase=9.0%;GAPDH coupling=-3.9%
C=C1CCC[C@]2(C)C[C@H]3OC(=O)C(CNC(C)CC)[C@H]3CC12 (some centres not stated)	-8.8%	.	.	1.5%
COc1ccc(NC(=S)NCCCN2CCCC2)cc1Cl	-13.1%	-6.2%	-6.7%	8.89µM*	Giardia growth=?;Mammal cell tox=31.6µM*;Giardia FBPA inh-2=?;Rabbit aldolase=2.3%;GAPDH coupling=?
CCOc1ccc(C(=O)Nc2ccc(S(=O)(=O)N3CCCCC3c3cccnc3)cc2)cc1 (configuration not stated)	31.6µM*	?	-24.4%	.
N#Cc1ccc(NC(=S)NC(=O)CCc2ccc(S(=O)(=O)N3CCOCC3)cc2)cc1	?	.	.	-8.7%
Cc1nn(-c2ccccn2)c2c1C(=O)C(Br)CC2 (configuration not stated)	31.6µM*	-14.3%	-23.5%	5µM*
CC(C)C[C@H](NC(=O)c1nc[nH]c1C(=O)NCCCCCNC(=O)OC(C)(C)C)C(=O)OC(C)(C)C	?	?	i	17.7µM*	Giardia growth=-14.6%;Mammal cell tox=-0.4%;Giardia FBPA inh-2=-0.7%;Rabbit aldolase=-22.2%;GAPDH coupling=-20.2%
COC(=O)c1[nH]c2ccccc2c1NC(=O)CN1CCN(C/C=C/c2ccccc2)CC1	.	?	-26.0%	0.8%
O=C(c1ccccc1)N1CCN(Cc2ccccc2)CC1	.	-12.1%	-13.3%	-22.0%
O=C(CSc1n[nH]c(-c2cccnc2)n1)Nc1ccc(Br)cc1	-2.8%	0.5%	-9.7%	14.1µM*	Giardia growth=?;Mammal cell tox=25.4%;Giardia FBPA inh-2=13.4%;Rabbit aldolase=5.7%;GAPDH coupling=24.1%
O=C(O)CN(CCN(CC(=O)O)CC(=O)O)CCN(CC(=O)O)CC(=O)O	.	.	.	7.92µM*!	Giardia growth=?;Mammal cell tox=20.7%;Giardia FBPA inh-2=?;Rabbit aldolase=14.0%;GAPDH coupling=0.9%
C=C1C(O)[C@@H]2O[C@]3(CC[C@H](/C=C/C(C)[C@@H]4CC(C)=CC5(O[C@H](C[C@@](C)(O)C(=O)O)CCC5O)O4)O3)CC[C@H]2O[C@@H]1C(O)CC(C)[C@H]1OC2(CCCCO2)CCC1C (some centres not stated)	1µM*	0.316µM*	-22.8%	.
O=C(C1CCC(CNc2nc(=S)[nH]c3ccccc23)CC1)N1CCN(c2ccc(F)cc2)CC1 (configuration not stated)	17.8µM*	?	?	7.7%
CN(N=O)c1ccc(/C=C/c2ccnc3ccccc23)cc1	.	-22.2%	-23.8%	.
CC(C)C(NS(C)(=O)=O)c1nnc2n1CCN(Cc1cccc3ncccc13)CC2 (configuration not stated)	-8.3%	-2.7%	-0.2%	.
CCn1cc(/C=N/NC(=O)c2ccc(C#N)cc2F)c2ccccc21	-2.6%	-11.4%	-3.7%	15.8µM*
CC1=NN(c2nc3ccccc3[nH]2)C(=O)/C1=C/N(C)C	?	-11.7%	i	15.8µM*	Giardia growth=39.8µM*;Mammal cell tox=4.47µM*;Giardia FBPA inh-2=3.1%;Rabbit aldolase=-1.1%;GAPDH coupling=-14.2%
SMILES	FMDV antiviral	VACV Venus inh	VACV mCherry inh	Giardia FBPA inh-1	others
CC(=O)OCC1=C(C(=O)O)N2C(=O)C(NC(=O)Cn3nc(C(F)F)c(Cl)c3C)C2SC1 (configuration not stated)	-1.1%	1.3%	12.2%	-8.2%
CCn1c(-c2cccnc2)nc2cc(NC(=O)COC)cc(C(=O)N3CCc4ccccc4C3)c21	-17.4%	-7.0%	-11.9%	.
O=c1c2ccccc2oc2cc(C#CC3(O)CCCCC3)ccc12	11.2µM*	-24.7%	-15.5%	.
CN(C)C(=S)NC1CCS(=O)(=O)C1 (configuration not stated)	-4.1%	5.5%	3.9%	-4.2%
CC(=O)NC(c1ccccc1)c1cc([N+](=O)[O-])c2cccnc2c1O (configuration not stated)	-19.0%	?	?	19.9µM*	Giardia growth=17.8µM*;Mammal cell tox=?;Giardia FBPA inh-2=3.16µM*;Rabbit aldolase=?;GAPDH coupling=12.6µM*
COc1ccc(CC(=O)Nc2cccc(-c3ccc4nnc(C)n4n3)c2)cc1	-25.0%	13.6%	-14.5%	1.5%
COC(=O)c1ccccc1C(=O)N1CCc2c(cnc(C)c2CNC(=O)c2ccccc2F)C1	-0.9%	-5.2%	-11.1%	.
Cc1cccc(N/C=C/c2onc(C)c2[N+](=O)[O-])c1	69.1%	5.1%	-11.9%[1.46 µM]	-0.4%
O=S(=O)(c1ccccc1)c1ncc(C(F)(F)F)cc1Cl	11.2µM*	-9.7%	-7.8%	-3.2%
COc1ccc(-c2n[nH]c(C)c2-c2cscn2)c(O)c1	-10.6%	-10.1%	?	-18.0%
COC(=O)c1ccc(N=Nc2c(C)[nH]n(-c3ccccc3)c2=O)cc1	-3.1%	.	.	12.6µM*	Giardia growth=-24.0%;Mammal cell tox=17.7%;Giardia FBPA inh-2=7.7%;Rabbit aldolase=-2.0%;GAPDH coupling=7.8%
CCN(CC)S(=O)(=O)c1cccc2cccnc12	14.6%	.	.	-7.6%
COc1ccccc1-c1ccnc(-n2ncc(C(=O)NC(C)(C)CO)c2C2CC2)n1	25.9%	-15.6%	-3.4%	.
CCc1ccc(NC(=O)C(=O)NCC(c2cccnc2)N2CCc3ccccc3C2)cc1 (configuration not stated)	10µM*	-28.7%	-23.9%	.
